Laboratory results taken from PubChem BioAssay (NCI).
The panel holds about 83,000 compounds, 20% with a hit somewhere; the sample as a whole holds those more often.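 Single-dose data. Exposure time 48 hours. Values below 10 considered active.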 Unmarked numbers belong to inactive results. Calls of active or inactive are those of the source.

Test system: MDA-MB-468 breast
Test: NCI-60 one-dose screen, 48 h (100 = growth as untreated, 0 = no growth, -100 = all killed)
Conditions: 10 µM unless noted

SMILES | growth
COc1ccc(CNCCN2C(=O)c3ccc4c5c(ccc(c35)C2=O)C(=O)N(CCNCc2ccc(OC)cc2)C4=O)cc1 | -94.3% (active)
Cc1c(Cn2c(C)nc3c(C(=O)O)cc(N4CCOCC4)cc32)cccc1C(F)(F)F | 104%
O=C(/C=C/c1cc(CN2CCOCC2)c(O)c2ncccc12)c1cc(CN2CCOCC2)c(O)c2ncccc12 | 4.37% (active)
COc1nc2ccccc2cc1-c1nc2c(cnn2-c2ccccc2)c(=O)[nH]1 | 35.9%
Cc1ccc2c(c1)c1nc3cc(C)c(C)cc3nc1n2CCN(C)C | -2.86% (active)
CC1=CC(=O)OC1C/C=C(\C)CCC1[C@@]2(C)CCC[C@@](C)(C(=O)O)C2CC[C@@]1(C)O (stereo not given in full) | 102%
Nc1ccc(-c2ccncc2)cc1NC(=O)N1CCCC1 | 94.2%
COc1ccc(-c2cnc(-c3ccc(Cl)cc3)[nH]2)cc1OC | 84.7%
Cc1cc(C2(c3cc(C)c(O)cc3C)OS(=O)(=O)c3ccccc32)c(C)cc1O | 114%
CCCCCCCCCCOC(c1ccccc1)c1ccccc1 | 92.1%
O=S(=O)(NCCNc1nccc(-c2c(-c3cccc(F)c3)nc3occn23)n1)c1ccc(C(F)(F)F)cc1 | 74.7%
O=C1c2ccccc2C(=O)c2c1oc1c2c(=O)[nH]c2ccccc21 | -8.43% (active)
CN1CCN(c2ccc3c(c2)nc(NNC(=O)c2ccncn2)c2cccn23)CC1 | 19.7%
Nc1cc(N)c(N=Nc2ccc(S(=O)(=O)O)cc2)cc1N=Nc1ccc(-c2ccc(N=Nc3ccc(O)c(C(=O)O)c3)cc2)cc1 | 97.6%
CCCCO[C@@H]1C=C2[C@H]3CC(C)(C)C(=O)C[C@]3(C(=O)O[C@@H]3O[C@H](CO[C@@H]4O[C@H](CO)[C@@H](OC5OC(C)C(O)C(O)C5O)[C@H](O)[C@H]4O)[C@@H](O)[C@H](O)[C@H]3O)CC[C@@]2(C)[C@]2(C)CC[C@H]3C(C)(C)C(=O)CC[C@]3(C)[C@@H]12 (stereo not given in full) | 101%
COc1ccc(/C=C2\C(=O)N(C(=O)c3csc(NC(C)=O)n3)N=C2C)cc1 | 112%
CCN1C(=O)N(CC)C2C1NN=c1s/c(=C\c3cccnc3)c(=O)n12 (stereo not given) | 23.3%
COc1ccc(CNS(=O)(=O)/N=C2\NC(=O)NC2=C(Cl)Cl)cc1 | 19.4%
O=c1oc2ccc(Br)cc2c(=O)n1-c1ccc(Cl)cc1F | -1.24% (active)
CNC(=O)c1cc(Oc2ccc3nc(NC(=O)Nc4ccc(F)cc4F)sc3c2)ccn1 | 51.2%

SMILES | growth
CCOC(=O)c1nn(CC(O)c2ccccc2)c(NC(=O)Nc2cccc(F)c2)c1C (stereo not given) | 94.6%
Cn1ccnc1C(=O)/C=C/c1ccc(CNC(=O)c2ccc(S(F)(F)(F)(F)F)cc2)cc1 | 23.3%
COc1ccc(/C=N/Nc2nc(Nc3ccccc3)nc(Nc3ccc(S(N)(=O)=O)cc3)n2)cc1 | 76.3%
N/C(=N\c1nc2ccccc2s1)NC(=O)Nc1ccccc1Cl | 16.6%
Nc1c(C(=O)Nc2cccc3ccccc23)sc2nc3c(cc12)COCC3 | 38.6%
CN(C)[C@@H]1C(=O)C(C(N)=O)=C(O)[C@@]2(O)C(=O)C3=C(O)c4c(O)cc(CN5CCc6ccccc6C5)c(Cl)c4C[C@H]3C[C@@H]12 | -46.8% (active)
COc1ccc(-c2nn(-c3ccccc3)cc2/C=C2/SC(=S)N(C)C2=O)cc1 | 89.1%
COC(=O)c1nc(=S)[nH]c(C(=O)OC)c1C(=O)c1ccc(OC)cc1 | 94.7%
NC(=N\N=C\c1ccccc1O)/C(N)=N/N=C/c1ccccc1O | 74%
COc1cccc(/C=C/c2c(C(=O)O)cccc2[N+](=O)[O-])c1OC | 108%
CN1CCN(Cc2ccc(NC(=O)c3cncc(C#Cc4[nH]nc5ncncc45)c3)cc2C(F)(F)F)CC1 | 58%
O=C(Nc1ccc(I)cc1)c1cc([N+](=O)[O-])ccc1O | 9.76% (active)
COc1ccc2nc3cc(Cl)ccc3c(NC(=O)CSc3ccc(Cl)cc3)c2c1 | -81.7% (active)
Nc1ncc(-c2ccc3ncnc(Nc4ccc(F)c(Cl)c4)c3c2)cn1 | -22.3% (active)
CCN1C(=O)N(CC)C2Nn3c(s/c(=C4\C(=O)N(C)c5ccccc54)c3=O)=NC21 (stereo not given) | 12.2%
O=C(c1ccccc1)N(C(=O)c1ccccc1)N1CCCC1 | 108%
Cc1cc2cccnc2c2ncccc12 | -20.5% (active)
CCC(=O)Nc1ccc(-c2nc(-c3cccc(OC)c3)c(-c3ccnc(Br)c3)[nH]2)cc1 | 38.9%
CNC(=O)c1cc(Oc2ccc(NC(=O)Nc3ccc(Cl)c(SC)c3)c(F)c2)ccn1 | 13.6%
CC(=O)c1cc2c(N)c(C(=O)Nc3cccc4c3OCCO4)sc2nc1C | 86.1%
